According to PubChem BioAssay (NCI):
Compounds without any hit were thinned out: in the full panel of roughly 83,000, 20% have a hit.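 Treatment: one concentration, 48 hours, 96-well format. Scoring: percent growth, with anything below 10 considered active.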 The source made the active and inactive calls.

Key:
Test in all cases: NCI-60 one-dose screen, 48 h (100 = growth as untreated, 0 = no growth, -100 = all killed)
Conditions in all cases: 10 µM unless noted
NCI-H23 lung = test system: NCI-H23 lung
NCI-H226 lung = test system: NCI-H226 lung
NCI-H322M lung = test system: NCI-H322M lung
HOP-62 NSCLC = test system: HOP-62 NSCLC
NCI-H460 lung = test system: NCI-H460 lung
HOP-92 NSCLC = test system: HOP-92 NSCLC
NCI-H522 lung = test system: NCI-H522 lung
A549/ATCC NSCLC = test system: A549/ATCC NSCLC
786-0 renal = test system: 786-0 renal
COLO 205 colon = test system: COLO 205 colon
DU-145 prostate = test system: DU-145 prostate
K-562 leukemia = test system: K-562 leukemia
MALME-3M melanoma = test system: MALME-3M melanoma
MDA-MB-231 breast = test system: MDA-MB-231 breast
SF-268 CNS = test system: SF-268 CNS
SF-295 CNS = test system: SF-295 CNS
SF-539 CNS = test system: SF-539 CNS
UACC-257 melanoma = test system: UACC-257 melanoma
M14 melanoma = test system: M14 melanoma

Measured: growth

Cc1ccc(NC(=O)c2sc3nc4c(cc3c2N)C(=O)CCC4)cc1C
inactive: NCI-H23 lung 32.7% | NCI-H226 lung 80.2% | NCI-H322M lung 42.5% | HOP-62 NSCLC 23.5% | HOP-92 NSCLC 90.8% | A549/ATCC NSCLC 19.5% | 786-0 renal 37.4% | K-562 leukemia 11.7% | MALME-3M melanoma 48.8% | MDA-MB-231 breast 35.3% | SF-268 CNS 42.7% | UACC-257 melanoma 54.2%
active: NCI-H460 lung 7.88% | NCI-H522 lung -9.22% | COLO 205 colon -25.2% | DU-145 prostate 8.18% | SF-295 CNS 8.72% | SF-539 CNS -10.4% | M14 melanoma 8.39%

CC(=O)Oc1cc2cnc3c4cc(OC(C)=O)c(OC(C)=O)cc4ccc3c2cc1OC(C)=O
active: NCI-H322M lung 5.6% | NCI-H460 lung 9.99% | NCI-H522 lung -28.8% | K-562 leukemia 6.46% | MALME-3M melanoma 6.96% | SF-539 CNS -10.8%
inactive: NCI-H23 lung 25.4% | NCI-H226 lung 36.4% | HOP-62 NSCLC 28.7% | HOP-92 NSCLC 18.6% | A549/ATCC NSCLC 25.5% | 786-0 renal 18.9% | COLO 205 colon 78% | DU-145 prostate 16.6% | MDA-MB-231 breast 26.3% | SF-268 CNS 12.2% | SF-295 CNS 13.9% | UACC-257 melanoma 20.6% | M14 melanoma 13.9%

c1c2c(cc3c1OCO3)Cc1cc3c(cc1Cc1cc4c(cc1C2)OCO4)OCO3
inactive: NCI-H23 lung 109% | NCI-H226 lung 105% | NCI-H322M lung 109% | HOP-62 NSCLC 109% | NCI-H460 lung 104% | HOP-92 NSCLC 96.7% | NCI-H522 lung 94.2% | A549/ATCC NSCLC 91.6% | 786-0 renal 110% | COLO 205 colon 114% | DU-145 prostate 121% | K-562 leukemia 117% | MALME-3M melanoma 116% | MDA-MB-231 breast 116% | SF-268 CNS 111% | SF-295 CNS 95.8% | SF-539 CNS 97.9% | UACC-257 melanoma 84.6% | M14 melanoma 104%

CN1CCCCC1CCN1c2ccccc2Sc2ccc(Br)cc21 (stereo not given)
inactive: NCI-H23 lung 77.4% | NCI-H226 lung 89.9% | NCI-H322M lung 59.1% | HOP-62 NSCLC 85.7% | NCI-H460 lung 64.9% | HOP-92 NSCLC 45.5% | NCI-H522 lung 62.9% | A549/ATCC NSCLC 67.5% | 786-0 renal 55% | COLO 205 colon 51.5% | DU-145 prostate 77.9% | MALME-3M melanoma 78.4% | MDA-MB-231 breast 67.6% | SF-268 CNS 66.3% | SF-295 CNS 59.6% | SF-539 CNS 95.9% | UACC-257 melanoma 70.7% | M14 melanoma 49.1%
active: K-562 leukemia 2.32%

O=C(O)C(O)C(O)C(=O)O.[NH-]C1CCCCC1[NH-].[Pt+2] (stereo not given)
inactive: NCI-H23 lung 107% | NCI-H226 lung 102% | NCI-H322M lung 117% | HOP-62 NSCLC 98.8% | NCI-H460 lung 103% | HOP-92 NSCLC 100% | NCI-H522 lung 93.5% | A549/ATCC NSCLC 111% | 786-0 renal 99.9% | COLO 205 colon 106% | DU-145 prostate 107% | K-562 leukemia 105% | MALME-3M melanoma 127% | MDA-MB-231 breast 98.7% | SF-268 CNS 104% | SF-539 CNS 105% | UACC-257 melanoma 122% | M14 melanoma 103%

COc1cccc2c1C(=O)c1c(O)c3c(c(O)c1C2=O)C[C@@](O)(/C(C)=N/NC(=O)c1ccc(Cl)cc1)C[C@@H]3OC1CC(N)C(O)C(C)O1 (stereo not given in full)
active: NCI-H23 lung -39.7% | NCI-H226 lung -39.4% | NCI-H322M lung -35.3% | HOP-62 NSCLC -17% | NCI-H460 lung -21.8% | HOP-92 NSCLC -6.16% | NCI-H522 lung -70.1% | A549/ATCC NSCLC -32.8% | 786-0 renal -6.44% | COLO 205 colon -81.4% | DU-145 prostate -0.501% | K-562 leukemia -19.5% | MALME-3M melanoma -74.6% | MDA-MB-231 breast -1.48% | SF-268 CNS -54.8% | SF-295 CNS -60.4% | SF-539 CNS -45.5% | UACC-257 melanoma -57.1% | M14 melanoma -60%

CCc1ccccc1NC(=O)c1sc2nc3c(cc2c1N)C(=O)CCC3
inactive: NCI-H23 lung 38.2% | NCI-H226 lung 67.3% | NCI-H322M lung 46.3% | HOP-62 NSCLC 35.5% | HOP-92 NSCLC 84.8% | A549/ATCC NSCLC 21.5% | 786-0 renal 35.1% | K-562 leukemia 11% | MALME-3M melanoma 60.8% | MDA-MB-231 breast 36.6% | SF-268 CNS 40.4% | UACC-257 melanoma 65% | M14 melanoma 15.1%
active: NCI-H460 lung 6.42% | NCI-H522 lung -11.6% | COLO 205 colon -7.87% | DU-145 prostate 2.55% | SF-295 CNS -3.21% | SF-539 CNS -1.47%

NC(CC(=O)O)C(=O)OCc1ccccc1 (stereo not given)
inactive: NCI-H23 lung 104% | NCI-H226 lung 95.1% | NCI-H322M lung 84.2% | HOP-62 NSCLC 86.7% | NCI-H460 lung 103% | HOP-92 NSCLC 86.3% | NCI-H522 lung 84.3% | A549/ATCC NSCLC 105% | 786-0 renal 98.6% | COLO 205 colon 106% | DU-145 prostate 109% | K-562 leukemia 106% | MALME-3M melanoma 81.1% | MDA-MB-231 breast 105% | SF-268 CNS 100% | SF-295 CNS 93.3% | SF-539 CNS 93.4% | UACC-257 melanoma 89.2% | M14 melanoma 104%

O=C(N/N=C/c1ccc(O)cc1O)c1cccnc1
inactive: NCI-H23 lung 45.3% | NCI-H226 lung 70.5% | NCI-H322M lung 29.9% | HOP-62 NSCLC 43.2% | NCI-H460 lung 10.9% | HOP-92 NSCLC 56.4% | A549/ATCC NSCLC 46.4% | 786-0 renal 37.9% | COLO 205 colon 23.4% | DU-145 prostate 48.4% | K-562 leukemia 26.7% | MALME-3M melanoma 61.8% | MDA-MB-231 breast 62.5% | SF-268 CNS 43.6% | SF-295 CNS 15.6% | SF-539 CNS 29.5% | M14 melanoma 39.3%
active: NCI-H522 lung -6.04% | UACC-257 melanoma -3.63%
